Cav32 inh = human Cav3.2 channel inhibition, primary screen; Cav3.2-expressing cells, Fluo-4 calcium fluorescence FDSS; hits give low values; hit rate 4% among 100,000; B-score at 10 µM; O95180;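 active = single-dose well whose peak fluorescence ratio is a statistical outlier from its plate by either plate-standardised score or position-corrected B-score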
M1 agonist = agonists of M1 muscarinic receptor | CHO-M1 cells, Fluo-4 calcium fluorescence, agonist mode; hits give high values | B-score at 10 µM | hit rate 3% among 64,000;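 active = fluorescence rise, raw or as B-score row- and column-corrected plate score, outside the 99.7% band of its plate's samples, either direction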
M1 antagonist = antagonists of rat M1 muscarinic receptor; P08482; CHO-M1 cells, Fluo-4 calcium, ACh EC80 antagonist mode; hits give low values; B-score at 10 µM; hit rate 3.4% among 64,000; AID 628;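 active = calcium fluorescence response, raw or row-and-column corrected B-score, differing from the plate sample mean either way at a set confidence level, mostly lower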
PLAP act = activates human placental alkaline phosphatase; P05187; purified PLAP enzyme, luminescent substrate read-out; hits give high values; activation fold at 20 µM; hit rate 1.2% among 96,000; in the data active = activation fold above about 2
Target sequence (P05187 whole entry, looked up): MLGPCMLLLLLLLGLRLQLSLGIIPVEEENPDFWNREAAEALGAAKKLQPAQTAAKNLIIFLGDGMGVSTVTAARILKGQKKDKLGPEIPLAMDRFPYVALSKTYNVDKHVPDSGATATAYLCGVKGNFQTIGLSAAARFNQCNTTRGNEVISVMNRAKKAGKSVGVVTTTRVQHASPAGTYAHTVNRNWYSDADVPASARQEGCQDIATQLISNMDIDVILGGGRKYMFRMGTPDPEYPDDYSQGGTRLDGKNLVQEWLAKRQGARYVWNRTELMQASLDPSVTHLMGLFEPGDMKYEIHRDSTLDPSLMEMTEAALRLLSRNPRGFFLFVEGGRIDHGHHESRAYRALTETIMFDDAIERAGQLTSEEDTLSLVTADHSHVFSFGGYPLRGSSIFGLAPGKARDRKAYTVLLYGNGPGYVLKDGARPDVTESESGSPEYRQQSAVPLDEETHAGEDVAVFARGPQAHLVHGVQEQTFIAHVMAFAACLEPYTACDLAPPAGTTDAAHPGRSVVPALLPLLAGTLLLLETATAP
An asterisk follows results filed as active. Rows were chosen to be rich in hits. Some 7.6% of all compounds tested hit in one or more screens of this group.

What do the screens show for `Cc1ccc(N(CC(=O)N2CCc3ccccc32)S(=O)(=O)c2cccs2)cc1`?
Cav32 inh: -2.1; PLAP act: 0.9

Results for Cc1cc(NC(=O)COc2ccc(Cl)cc2Cl)n(-c2ccccc2)n1 ?
Cav32 inh: 0.015; PLAP act: 0.9

How did OC(COc1ccc2c(c1)CCC2)Cn1cnc2ccccc21 (centres undefined) do in these assays?
Cav32 inh: -2.4; PLAP act: 1.3

How did CCC(CC)NC(=O)c1cc2c(C)nn(Cc3ccccc3Cl)c2s1 do in these assays?
Cav32 inh: 0.063; PLAP act: 0.8

What do the screens show for `C=CCn1c(CSc2nc3ccccc3s2)nnc1SCC(=O)NCc1cccnc1`?
Cav32 inh: 0.79

What do the screens show for `O=C(CSc1ncn[nH]1)N(C1CCCCC1)C1CCCCC1`?
Cav32 inh: -1.1; PLAP act: 2*

How did CCN(CC)c1ccc(/C=C/c2nc3ccccc3s2)cc1 do in these assays?
Cav32 inh: -3.9*; PLAP act: 1

How did COCCCNC(=O)CC(NS(=O)(=O)c1ccc(Cl)cc1)c1ccc(OC)cc1 (centres undefined) do in these assays?
Cav32 inh: -0.22; PLAP act: 1.8

What do the screens show for `OCCN1CCN(Cc2cc(Cl)c3cccnc3c2O)CC1`?
Cav32 inh: 0.69; PLAP act: 2.2*

How did O=C(c1ccccc1)c1cccc(NC(=O)c2ccc(Br)o2)c1 do in these assays?
Cav32 inh: -3.7*; PLAP act: 1.4

Results for COc1ccc(C(c2nnnn2CC2CCCO2)N2CCN(c3cccc(C)c3C)CC2)cc1 (centres undefined) ?
Cav32 inh: -3.7*; M1 agonist: 0.31; M1 antagonist: 0.63; PLAP act: 1.6

Results for CC(=O)C1=C(C)NC(SCC(=O)c2ccc(Cl)cc2)=C(C#N)C1c1ccco1 (centres undefined) ?
Cav32 inh: -4.5*; M1 agonist: -0.014; M1 antagonist: -0.43; PLAP act: 1.3

How did NC(=O)C1CCCNC1 (centres undefined) do in these assays?
Cav32 inh: 0.85; M1 agonist: 0.4; M1 antagonist: -0.077

What do the screens show for `COc1ccc(C(NC(C)=O)c2ccc3cccnc3c2O)c(OC)c1` (centres undefined)?
Cav32 inh: 0.28; M1 agonist: 0.86; M1 antagonist: 0.16; PLAP act: 2.4*

What do the screens show for `Cc1ccccc1NC(=O)N(CCc1nc2ccccc2[nH]1)Cc1ccccc1`?
Cav32 inh: -4*

What do the screens show for `COc1ccc(-c2nn(-c3ccccc3)cc2C(=O)NCCCn2ccnc2)cc1`?
Cav32 inh: 0.34; M1 agonist: -0.88; M1 antagonist: -0.0058; PLAP act: 2.6*

What do the screens show for `COc1ccc(Cl)cc1NC(=O)CN1CCC(n2nnc3cc(C)ccc32)CC1`?
Cav32 inh: -2.2; M1 agonist: -0.13; M1 antagonist: 0.065; PLAP act: 9.3

What do the screens show for `CC(c1ccccc1)N1C(=O)c2ccc(C(=O)NCc3ccco3)cc2C1=O` (centres undefined)?
Cav32 inh: -3.9*; M1 agonist: -0.26; M1 antagonist: 0.13

What do the screens show for `O=C(CNS(=O)(=O)c1ccc(Br)cc1)N1CCOCC1`?
Cav32 inh: -0.46; PLAP act: 1

Results for Cc1cc(OCC(=O)Nc2ccc3c(c2)OCCO3)ccc1Cl ?
Cav32 inh: -1; M1 agonist: 0.91; M1 antagonist: -0.26; PLAP act: 0.8

What do the screens show for `Cc1ccccc1C(=O)/C=C1/c2ccccc2CC(C)(C)N1C`?
Cav32 inh: -3.9*; PLAP act: 1.2

Results for COc1cccc(NC(=O)C(NCCC(C)C)c2ccccc2)c1 (centres undefined) ?
Cav32 inh: -6.2*; PLAP act: 0.8

How did COc1ccccc1CN(Cc1nc2ccccc2c(=O)[nH]1)C(=O)Nc1ccccc1C do in these assays?
Cav32 inh: -5.9*; PLAP act: 1.2

What do the screens show for `O=C1CNC(=O)N1CC(=O)N1CCCc2ccccc21`?
Cav32 inh: 1.1; PLAP act: 1.2

Results for COc1ccc(-c2cc(C(F)F)n3ncc(C(=O)NCC4CCCO4)c3n2)cc1 (centres undefined) ?
Cav32 inh: -1.9; M1 agonist: 0.48; M1 antagonist: -0.26; PLAP act: 1.1

How did CCCCc1ccc(-c2c(C#N)c(N)nc3c2CCCC3)s1 do in these assays?
Cav32 inh: -0.95; PLAP act: 1

What do the screens show for `O=C(O)c1ccc(-n2nnnc2Oc2cccc3cccnc23)cc1`?
Cav32 inh: 0.4; PLAP act: 0.9

What do the screens show for `CCOC(=O)C1=C(c2ccccc2)NC(SCC(=O)Nc2cccc(C)c2)=C(C#N)C1c1ccco1` (centres undefined)?
Cav32 inh: -2.1; M1 agonist: 1.3; M1 antagonist: 1.2; PLAP act: 1

Compound activity from PubChem.
